From the OligoGym collection

Target: KDELR1
Experiment: pooled miR-30 sensor sort-seq; sequence = guide strand
Conditions: shRNA
Further: reference of the scale not given here.

Row | Sequence | sensor-assay potency score (higher = more potent)
1 | TTTGGTGATATAGAGGTAGAAG | -0.962
2 | TCGTAAGTAGCTTTGAACTTGC | -0.201
3 | TAGGACTTTGGTGATATAGAGG | -1.32
4 | TAGACCACCTTCATACACGTGT | 0.283
5 | TAAGTAGCTTTGAACTTGCTAT | -0.0372

Target: KDM2B
Experiment: as above
Conditions: shRNA

Row | Sequence | sensor-assay potency score (higher = more potent)
6 | TATCTCTCCAGGACATACCAGC | -0.897
7 | TTTGGCATCGTTCCACACGGTC | -1.07
8 | TTCTTTGCCAGGTTTGAGCTGC | -0.103
9 | TATCGCTGGCGGTCAATCGGGC | -0.118
10 | TTGTCCATCTGACCTGGCCTGT | -0.884
11 | TAAACTTGCCTTCCTCCTCTTC | -0.422
12 | TTCTTGGAGATATTGGTCCAGC | -0.935
13 | TGGTTGAACAGCTTCTCCCTTG | -0.428
14 | TTACACTTCGGACACTCCCAGC | -1.12
15 | TTGGAGATATTGGTCCAGCTGA | -0.912
16 | TTCGAGTGCTCATCCGACCTGC | 0.201
17 | TTCTTTGCCAGGTTTGAGCCGC | -0.547

Target: KDR
Experiment: as above
Conditions: shRNA

Row | Sequence | sensor-assay potency score (higher = more potent)
18 | TTGCACTCCAATCTCTATCAGC | -0.492
19 | ATTTTGACTGCTACTGTCCTGC | 0.0399
20 | TAGCTGATCATGTAGCTGGGAA | -0.114
21 | TTCTTCTTGGTCATCAGCCCAC | -0.727
22 | TAATTTGGTTCTGTCTTCCAAA | -0.462
23 | TTGCTGTCTTGTCAATTCCAAA | -1.68
24 | TAGACTGGTAACTTTCATCATT | -0.75
25 | TTTTGCTTCACAGAAGACCATG | -1.02
26 | TAATAGACTGGTAACTTTCATC | -0.621
27 | TTGACTGCTACTGTCCTGCAAG | -0.615
28 | TTCTTCTACATCACTGAGGGAC | -0.165
29 | TGTCTTTTCTTGGTCTTCCTGT | 0.316

Target: KHDRBS3
Experiment: as above
Conditions: shRNA

Row | Sequence | sensor-assay potency score (higher = more potent)
30 | TAAGTCTCTTGTGTCGGGGGTG | -0.204
31 | TTGAGTTAGTCCACTCTTCTTG | 0.078
32 | TTGAACAGTATACAGGACTGGT | -0.303
33 | TTCTTCTTGTAAACGCTTCAGA | -0.501
34 | TGGTACTACAACTCCAACTGGC | -0.54
35 | TTGCTGTCCTCGCTGAAGGTGC | -1.17
36 | TTCTATTTCTTGGTTCACCAGG | -0.397
37 | TTGAGATGGAAGTACTTCGCTT | -0.344
38 | TTGTGTCTTGAGTTAGTCCACT | -0.733
39 | TACTACAACTCCAACTGGCCGG | -0.46
40 | TAACACTTTCTGTCCCAGCTTC | 0.341
